Among all 5,500 compounds or so, about 2,000 (36%) were called active. Not shown: some 18% with an inconclusive outcome. No stated cut-off is given here; in the data, active means normalized growth mostly below about 0.91 (no sharp cut-off); inconclusive means no clear call, values can overlap the other calls; inactive means mostly above about 0.92. Some of the results follow.
Assay: chemical genetic growth profiling, strain panel (AID 1159580);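 further: tested at 20 µM; growth read once vehicle control cultures reached saturation at 30 °C; 1 = growth at the plate median or of vehicle wells; lower values mean less growth of the strain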
Details: growth OD

Measured: normalized growth

Oc1ccc2c3c1OC1[C@@H](O)CC[C@@]4(O)[C@@H](C2)N(CC2CCC2)CC[C@]314 (some centres not stated)
inactive: S. cerevisiae deletion strains, locus YJR075W, strain HOC1, hits give low values 1.03 | S. cerevisiae deletion strains, locus YKL009W, strain mrt4, hits give low values 1 | S. cerevisiae deletion strains, locus YKL068W, hits give low values 1.01 | S. cerevisiae deletion strains, locus YKL085W, strain MDH1 (second series), hits give low values 1 | S. cerevisiae deletion strains, locus YKL085W, strain MDH1, hits give low values 1 | S. cerevisiae deletion strains, locus YKL160W, strain elf1, hits give low values 0.992 | S. cerevisiae deletion strains, locus YKL190W, strain CNB1, hits give low values 1.01 | S. cerevisiae deletion strains, locus YKR001C, strain vps1, hits give low values 1.01 | S. cerevisiae deletion strains, locus YKR026C, strain gcn3, hits give low values 0.952 | S. cerevisiae deletion strains, locus YKR091W, strain srl3, hits give low values 0.992 | S. cerevisiae deletion strains, locus YLL001W, strain dnm1, hits give low values 0.978 | S. cerevisiae deletion strains, locus YLL026W, hits give low values 0.999 | S. cerevisiae deletion strains, locus YLL041C, strain sdh2, hits give low values 0.993 | S. cerevisiae deletion strains, locus YLR027C, strain aat2, hits give low values 1 | S. cerevisiae deletion strains, locus YLR039C, strain RIC1, hits give low values 1.04 | S. cerevisiae deletion strains, locus YLR058C, strain SHM2, hits give low values 1.02 | S. cerevisiae deletion strains, locus YLR102C, strain apc9, hits give low values 1.01 | S. cerevisiae deletion strains, locus YLR113W, strain HOG1, hits give low values 0.971 | S. cerevisiae deletion strains, locus YLR221C, strain rsa3, hits give low values 1.02 | S. cerevisiae deletion strains, locus YLR258W, strain gsy2, hits give low values 1.01 | S. cerevisiae deletion strains, locus YLR262C, strain YPT6 (second series), hits give low values 0.986 | S. cerevisiae deletion strains, locus YLR262C, strain YPT6, hits give low values 1.01 | S. cerevisiae deletion strains, locus YLR268W, strain sec22, hits give low values 1.06 | S. cerevisiae deletion strains, locus YLR320W, strain mms22, hits give low values 1.01 | S. cerevisiae deletion strains, locus YLR330W, strain CHS5, hits give low values 1.01 | S. cerevisiae deletion strains, locus YLR342W, strain FKS1 (second series), hits give low values 1.01 | S. cerevisiae deletion strains, locus YLR342W, strain FKS1, hits give low values 1 | S. cerevisiae deletion strains, locus YLR357W, strain rsc2, hits give low values 0.967 | S. cerevisiae deletion strains, locus YLR370C, strain arc18, hits give low values 0.989 | S. cerevisiae deletion strains, locus YLR371W, strain rom2, hits give low values 1.02 | S. cerevisiae deletion strains, locus YLR384C, strain iki3, hits give low values 0.991 | S. cerevisiae deletion strains, locus YLR418C, strain cdc73, hits give low values 1.03 | S. cerevisiae deletion strains, locus YML016C, strain PPZ1, hits give low values 1.01 | S. cerevisiae deletion strains, locus YML032C, strain rad52, hits give low values 1.03 | S. cerevisiae deletion strains, locus YML120C, strain ndi1, hits give low values 1 | S. cerevisiae deletion strains, locus YML124C, strain tub3, hits give low values 1.01 | S. cerevisiae deletion strains, locus YMR058W, strain fet3, hits give low values 1.02 | S. cerevisiae deletion strains, locus YMR078C, strain ctf18, hits give low values 1.02 | S. cerevisiae deletion strains, locus YMR125W, strain sto1, hits give low values 0.982 | S. cerevisiae deletion strains, locus YMR129W, hits give low values 1 | S. cerevisiae deletion strains, locus YMR205C, strain PFK2, hits give low values 0.993 | S. cerevisiae deletion strains, locus YMR223W, strain ubp8, hits give low values 1.01 | S. cerevisiae deletion strains, locus YMR231W, strain pep5, hits give low values 1 | S. cerevisiae deletion strains, locus YMR263W, strain SAP30, hits give low values 1.02 | S. cerevisiae deletion strains, locus YMR307W, strain GAS1, hits give low values 1.04 | S. cerevisiae deletion strains, locus YNL067W, strain RPL9B, hits give low values 1.03 | S. cerevisiae deletion strains, locus YNL071W, strain lat1, hits give low values 1 | S. cerevisiae deletion strains, locus YNL128W, strain TEP1, hits give low values 1.03 | S. cerevisiae deletion strains, locus YNL153C, strain GIM3, hits give low values 1.03 | S. cerevisiae deletion strains, locus YNL183C, strain NPR1, hits give low values 0.914 | S. cerevisiae deletion strains, locus YNL209W, strain ssb2, hits give low values 1.01 | S. cerevisiae deletion strains, locus YNL233W, strain BNI4, hits give low values 1.02 | S. cerevisiae deletion strains, locus YNL248C, strain rpa49, hits give low values 0.92 | S. cerevisiae deletion strains, locus YNL250W, strain rad50, hits give low values 1.01 | S. cerevisiae deletion strains, locus YNL271C, strain bni1, hits give low values 1.01 | S. cerevisiae deletion strains, locus YNL298W, strain CLA4, hits give low values 1.01 | S. cerevisiae deletion strains, locus YNL307C, strain MCK1, hits give low values 1.01 | S. cerevisiae deletion strains, locus YNL322C, strain KRE1 (second series), hits give low values 0.999 | S. cerevisiae deletion strains, locus YNL322C, strain KRE1, hits give low values 1.01 | S. cerevisiae deletion strains, locus YNR049C, strain mso1, hits give low values 0.988 | S. cerevisiae deletion strains, locus YNR052C, strain pop2, hits give low values 1.01 | S. cerevisiae deletion strains, locus YOL006C, strain TOP1, hits give low values 1.04 | S. cerevisiae deletion strains, locus YOL012C, strain htz1 0.773 | S. cerevisiae deletion strains, locus YOL147C, strain pex11, hits give low values 1.01 | S. cerevisiae deletion strains, locus YOR001W, strain rrp6, hits give low values 0.997 | S. cerevisiae deletion strains, locus YOR061W, strain CKA2, hits give low values 1.01 | S. cerevisiae deletion strains, locus YOR069W, strain VPS5, hits give low values 1.01 | S. cerevisiae deletion strains, locus YOR070C, strain gyp1, hits give low values 1 | S. cerevisiae deletion strains, locus YOR080W, strain dia2, hits give low values 0.988 | S. cerevisiae deletion strains, locus YOR083W, strain WHI5, hits give low values 0.987 | S. cerevisiae deletion strains, locus YOR106W, strain vam3, hits give low values 0.993 | S. cerevisiae deletion strains, locus YOR136W, strain idh2, hits give low values 1.02 | S. cerevisiae deletion strains, locus YOR144C, strain elg1, hits give low values 1.01 | S. cerevisiae deletion strains, locus YOR184W, strain ser1, hits give low values 1.01 | S. cerevisiae deletion strains, locus YOR231W, strain MKK1, hits give low values 0.96 | S. cerevisiae deletion strains, locus YOR265W, strain rbl2, hits give low values 1 | S. cerevisiae deletion strains, locus YOR270C, strain vph1, hits give low values 0.997 | S. cerevisiae deletion strains, locus YOR290C, strain snf2, hits give low values 1.02 | S. cerevisiae deletion strains, locus YOR316C, strain cot1, hits give low values 1.02 | S. cerevisiae deletion strains, locus YPL051W, strain arl3, hits give low values 1.01 | S. cerevisiae deletion strains, locus YPL055C, strain LGE1, hits give low values 1.05 | S. cerevisiae deletion strains, locus YPL078C, strain atp4, hits give low values 0.984 | S. cerevisiae deletion strains, locus YPL106C, strain sse1, hits give low values 1.01 | S. cerevisiae deletion strains, locus YPL240C, strain hsp82, hits give low values 0.997 | S. cerevisiae deletion strains, locus YPL241C, strain CIN2, hits give low values 1.01 | S. cerevisiae deletion strains, locus YPL256C, strain CLN2, hits give low values 0.972 | S. cerevisiae deletion strains, locus YPR119W, strain clb2, hits give low values 1.01 | S. cerevisiae deletion strains, locus YPR141C, strain kar3, hits give low values 1.02 | S. cerevisiae deletion strains, locus YPR163C, strain tif3, hits give low values 1.01 | S. cerevisiae deletion strains, locus YPR167C, strain met16, hits give low values 1.02 | S. cerevisiae deletion strains, strain wtn01, hits give low values 1.02 | S. cerevisiae strains, strain wild type, hits give low values 1.02

From PubChem BioAssay AID1159580 (chemical genetic matrix, 2015)
